# From PubChem BioAssay
# Most compounds without a hit are left out; they make up all but 1.6% or so of the library.
# KCNQ2 inh: inhibitors of rat KCNQ2 potassium channel | O88943 | CHO-K1 KCNQ2, FluxOR thallium flux, 20 min; hits give low values | B-score at 10 µM | 1.1% of 310,000 active | AID 2156;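 active = fluorescence ratio B-score at most minus 3 library SDs, with starting brightness B-score within 2 library SDs, cut at about -5.5 in these data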
# Target sequence (O88943 whole entry, looked up): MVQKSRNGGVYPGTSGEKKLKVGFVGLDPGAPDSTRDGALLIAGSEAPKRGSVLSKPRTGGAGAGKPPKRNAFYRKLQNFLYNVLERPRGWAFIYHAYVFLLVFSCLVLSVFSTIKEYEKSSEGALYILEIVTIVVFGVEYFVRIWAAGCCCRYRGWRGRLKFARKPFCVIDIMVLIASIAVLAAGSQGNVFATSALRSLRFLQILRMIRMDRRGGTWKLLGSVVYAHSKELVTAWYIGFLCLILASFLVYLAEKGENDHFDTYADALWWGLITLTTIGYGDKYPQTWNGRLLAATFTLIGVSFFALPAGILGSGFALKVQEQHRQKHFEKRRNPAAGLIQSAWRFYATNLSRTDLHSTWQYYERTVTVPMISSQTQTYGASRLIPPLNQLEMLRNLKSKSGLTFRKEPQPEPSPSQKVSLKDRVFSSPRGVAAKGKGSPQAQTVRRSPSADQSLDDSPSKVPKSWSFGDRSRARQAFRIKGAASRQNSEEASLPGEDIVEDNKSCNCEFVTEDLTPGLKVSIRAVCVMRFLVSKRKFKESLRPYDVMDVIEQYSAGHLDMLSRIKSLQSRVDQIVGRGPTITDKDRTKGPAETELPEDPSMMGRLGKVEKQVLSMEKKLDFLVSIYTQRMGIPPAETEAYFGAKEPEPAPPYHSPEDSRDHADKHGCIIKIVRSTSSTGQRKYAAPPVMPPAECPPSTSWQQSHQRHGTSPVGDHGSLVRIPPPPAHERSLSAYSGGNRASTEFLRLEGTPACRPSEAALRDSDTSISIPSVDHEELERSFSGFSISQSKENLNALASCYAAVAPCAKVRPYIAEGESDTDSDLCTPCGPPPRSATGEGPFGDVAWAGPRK
# KCNQ2 enhance: potentiators of rat KCNQ2 potassium channel; CHO-K1 KCNQ2, FluxOR thallium flux fluorescence; hits give high values; O88943; B-score at 10 µM; AID 2239; 0.54% of 310,000 active;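 active = fluorescence ratio B-score at least 3 SD of library B-scores, with initial fluorescence B-score within 3 of them, cut at about 5.3 in these data; same plate scores as AID 2156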;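 note: B-score of peak minus minimum over baseline fluorescence ratio after K+ and Tl+ stimulus; positive B-score means potentiation of KCNQ2 with more thallium influx and brighter signal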
# Kir21 conf inh: confirmation of mouse Kir2.1 potassium channel inhibitors; Kir2.1-expressing cells, FluxOR thallium flux fluorescence; hits give low values; 41% of 2,300 active; shares compounds with KCNQ2 enhance; Tl flux remaining, % of negative control (hits give low values), % at 10 µM; AID 2032;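 active = Primary-screen hit whose thallium flux fell at least 3 control SD below untreated wells in both duplicates, with normal baseline fluorescence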
# HEK293 ctr: counter-screen for Kir2.1 inhibitors: effect in parental HEK293 cells; FluxOR signal as % of negative control (100 = no effect), % at 10 µM; shares compounds with KCNQ2 enhance; FluxOR thallium flux fluorescence; 0% = unstimulated blank wells; 19% of 2,300 active; AID 2105;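 active = dye signal at least 3 control SD above or below untreated wells in both duplicates, raw fluorescence within 3, either direction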;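 note: percent is based on the flux ratio of peak minus minimum fluorescence over baseline F0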
# CHO-K1 ctr: parental CHO-K1 activity in KCNQ2 potentiator counter-screen. shares compounds with KCNQ2 enhance. parental CHO-K1 cells, FluxOR thallium flux fluorescence; zero = vehicle mean+3SD, 100% = vehicle-minus-blank window. activity increase over 3SD of controls, % at 10 µM. 43% of 1,200 active;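 active = signal rise of at least 3 SD above the untreated control mean, in both duplicate wells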;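 note: counter screen of KCNQ2 potentiator hits so any rise reflects channel-independent effects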
# KCNQ1 pot spec: tests whether KCNQ2 potentiators also act on human KCNQ1; activation over 3SD threshold, % at 10 µM; 28% of 1,200 active; shares compounds with KCNQ2 enhance; CHO KCNQ1 stable, FluxOR thallium flux fluorescence; beyond 3SD, as % of vehicle-control signal;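 active = fluorescence ratio rise of at least 3 SD of vehicle wells above their mean, in both replicate wells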
# KCNQ2 pot confirm: confirmation of rat KCNQ2 potassium channel potentiators | shares compounds with KCNQ2 enhance | CHO-KCNQ2 cells, FluxOR thallium flux fluorescence | potentiation, less the hit threshold, % at 10 µM | 68% of 1,200 active | AID 2287;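 active = fluorescence ratio rising 3 SD or more over the vehicle control mean in both replicates, plus primary screen hit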;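 note: peak minus minimum thallium fluorescence divided by baseline after K/Tl stimulus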
# Kir21 spec: tests whether KCNQ2 potentiators also affect mouse Kir2.1; 2% of 1,200 active; shares compounds with KCNQ2 enhance; activity over 3SD threshold, % at 10 µM; HEK293 Kir2.1, FluxOR thallium flux fluorescence;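 active = fluorescence ratio rise of at least 3 SD above the vehicle-control mean, seen in both replicates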
# KCNQ2 W236L pot: rat KCNQ2 W236L mutant potentiation by KCNQ2 potentiators; shares compounds with KCNQ2 enhance; CHO KCNQ2-W236L, automated patch clamp current; current increase over 3SD of negative controls (%), hits give high values, % at 25 µM; 10% of 940 active;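 active = current increase at least 3 SD of the untreated controls above them in both duplicate recordings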
# A number is an active result; . = inactive; / = not tested or not shown.
SMILES,KCNQ2 inh,KCNQ2 enhance,Kir21 conf inh,HEK293 ctr,others
COC(=O)C(NC(C)=O)(Nc1nc(C)cs1)C(F)(F)F (stereo not given),.,/,/,/,
CNC(=O)NC(=O)C(c1ccccc1)N(C)CC1COc2ccccc2O1 (stereo not given),.,/,/,/,
CCNC(=S)NNC(=O)CCc1nc2cc(Cl)ccc2n(Cc2ccccc2)c1=O,.,.,/,/,
O=c1[nH]cc(N=Cc2cc(Cl)cc(Cl)c2O)c(=O)[nH]1,.,8.3,.,.,CHO-K1 ctr=15;KCNQ1 pot spec=18;KCNQ2 pot confirm=24;Kir21 spec=.;KCNQ2 W236L pot=.
Cc1ccc2nc(-c3ccccc3)cc(C(=O)NCC3CCCO3)c2c1 (stereo not given),.,/,/,/,
CO/N=C\CC(=O)Nc1ccc(Cl)cc1Cl,.,.,/,/,
C/C=C(\C)C(=O)OC1c2c(ccc3ccc(=O)oc23)OC(C)(C)C1OC(C)=O (stereo not given),.,.,/,/,
O=S(=O)(/C(=C/c1ccc(C(F)(F)F)cc1)c1nc2ccccc2[nH]1)c1ccccc1,-7.84,.,.,.,
Cc1cc(Cl)c(S(=O)(=O)N2CCN(c3ccc(F)cc3)CC2)cc1OCC(N)=O,.,.,/,/,
C=CCn1cccc(C(=O)Nc2ccc(F)cc2)c1=O,.,.,/,/,
O=c1c2cc(Br)ccc2nc(-c2ccc([N+](=O)[O-])cc2)n1O,.,9.8,.,383%,CHO-K1 ctr=.;KCNQ1 pot spec=65;KCNQ2 pot confirm=51;Kir21 spec=.;KCNQ2 W236L pot=.
COCCn1c(SCC(=O)Nc2ccccc2OC)nc2ccccc21,.,/,/,/,
COCCCn1c2nc3ccccc3nc2c2c(=O)n(CC3CCCO3)cnc21 (stereo not given),.,.,/,/,
CC(C)c1ccc(NC2=CC(=O)CC(C)(C)C2)cc1,.,.,/,/,
Cc1nnc(NC(=O)c2nc(S(=O)(=O)Cc3ccccc3C)ncc2Cl)s1,.,12,.,.,CHO-K1 ctr=.;KCNQ1 pot spec=62;KCNQ2 pot confirm=77;Kir21 spec=.;KCNQ2 W236L pot=35%
O=C(NCc1ccccn1)C(=O)NCC1OCCN1S(=O)(=O)c1ccc(Cl)cc1 (stereo not given),.,/,/,/,
Cc1ccc(NC(=O)C[n+]2ccccc2)cc1C,.,.,/,/,
C/C(=N\NC(=O)c1cc2ccccc2cc1O)c1cc2ccccc2o1,.,21,.,452%,CHO-K1 ctr=93;KCNQ1 pot spec=.;KCNQ2 pot confirm=69;Kir21 spec=.;KCNQ2 W236L pot=.
Cn1c(NCc2c[nH]c3ccccc23)nc2ccccc21,.,/,/,/,
CCOc1cc(C(=O)NC2CC(C)(C)NC(C)(C)C2)cc(OCC)c1OCC,.,/,/,/,
COc1ccc(OCC(O)CN2CCc3ccccc3C2)cc1 (stereo not given),.,.,/,/,
CCOC(=O)C1CCN(C(=O)c2ccc3c(c2)C(=O)N(c2ccccc2C)C3=O)CC1,.,.,/,/,
CCc1nc(SCC(N)=O)c2c(=O)n(C)c(=O)n(C)c2n1,.,.,/,/,
COc1ccc(C(CCNCc2ccccc2)c2ccc(F)cc2)cc1 (stereo not given),.,/,/,/,
C=CCOc1c(CNc2ccc(S(N)(=O)=O)cc2)cccc1OC,.,.,/,/,
SMILES,KCNQ2 inh,KCNQ2 enhance,Kir21 conf inh,HEK293 ctr,others
Clc1ccc(OCCOCCNCc2ccccc2)cc1Cl,.,/,22.5%,.,
CC(C)(C)c1ccc(CNC(=O)C2CCCN2C(=O)Nc2ccccc2)cc1 (stereo not given),.,.,/,/,
Cc1ccc(Cl)cc1NC(=O)C1CCCN1S(=O)(=O)c1ccc(-c2ccc(=O)[nH]n2)s1 (stereo not given),.,.,/,/,
COc1ccc(C(=O)CSc2nc(C(C)(C)C)nc3ccccc23)cc1,.,13,/,/,CHO-K1 ctr=.;KCNQ1 pot spec=60;KCNQ2 pot confirm=20;Kir21 spec=.;KCNQ2 W236L pot=.
COc1ccc(/C=N/N2CCN(c3ccccc3OC)CC2)cc1Br,.,/,/,/,
CCOc1ccc(C(C)NC(=S)NC2CCCCC2)cc1OCC (stereo not given),.,.,/,/,
O=C(Cc1cccc(F)c1)Nc1ccc2c(c1)CCC2,.,5.5,.,.,CHO-K1 ctr=3.6;KCNQ1 pot spec=.;KCNQ2 pot confirm=21;Kir21 spec=.;KCNQ2 W236L pot=.
CCCCCN=C(N)N/N=C/c1c[nH]c2ccc(OC)cc12,.,8.8,.,.,CHO-K1 ctr=51;KCNQ1 pot spec=.;KCNQ2 pot confirm=.;Kir21 spec=.
COc1ccc(NC(=O)CCCc2ccccc2)c(OC)c1,.,5.5,.,.,CHO-K1 ctr=93;KCNQ1 pot spec=.;KCNQ2 pot confirm=8.7;Kir21 spec=.;KCNQ2 W236L pot=.
Oc1c(Cl)cc(CN2CCCCC2)c2cccnc12,.,/,/,/,
Cc1cc(C)c(OCCCCN(C)Cc2ccccc2)c(C)c1,.,/,21.5%,.,
CCC(C)[C@H](NS(=O)(=O)c1ccc(C)cc1)C(=O)N1CCC(C(=O)N2CCC(C(N)=O)CC2)CC1 (stereo not given in full),.,.,/,/,
CSc1ncc(Cl)c(C(=O)Nc2nnc(SC/C=C/c3ccccc3)s2)n1,.,5.5,.,.,CHO-K1 ctr=6.5;KCNQ1 pot spec=.;KCNQ2 pot confirm=.;Kir21 spec=.;KCNQ2 W236L pot=.
O=C(CSc1nc(-c2ccco2)cc(C(F)(F)F)n1)NCCCN1CCOCC1,.,/,/,/,
COc1cccc(C2CC(c3ccccc3Cl)n3nc(N)nc3N2)c1 (stereo not given),.,.,/,/,
O=C(CSc1ccsc1[N+](=O)[O-])Nc1cc(F)ccc1F,.,/,/,/,
OC(COc1ccc(Cl)cc1Cl)CN1CCc2ccccc2C1 (stereo not given),.,/,40%,.,
Cc1ccccc1OCCNCC(C)O (stereo not given),.,/,/,/,
O=C1c2ccccc2C(Nc2ccc(S(=O)(=O)N3CCCCCC3)cc2)N1c1ccccn1 (stereo not given),.,/,/,/,
O=C(N/N=C/c1ccc([N+](=O)[O-])o1)c1sc2ccccc2c1Cl,.,5.5,.,.,CHO-K1 ctr=7.0;KCNQ1 pot spec=.;KCNQ2 pot confirm=.;Kir21 spec=.
CCc1ccc(OC(=O)c2cccnc2)cc1,.,/,/,/,
COc1ccc2oc(C(=O)OCC(=O)NCCc3ccccc3)c(C)c2c1,.,.,/,/,
CNC(=O)c1ccc(-c2sc3nc(N4CCOCC4)c4c(c3c2N)CC(C)(C)OC4)o1,.,.,/,/,
N#C/C(=C\c1cccc(NC(=O)c2ccccc2Cl)c1)C(=O)NCCc1ccccc1,.,/,/,/,
CCn1c(=O)c(C(=O)NCc2ccccc2OC)c(O)c2ccccc21,.,/,/,/,
CCOC(=O)c1c(NC(=O)C(NCCN(C)C)c2ccccc2)sc2c1CCCC2 (stereo not given),.,/,42%,.,
CCOc1ccccc1NC(=O)C(OC(=O)c1ccccc1O)c1ccccc1 (stereo not given),.,/,/,/,
C=CCc1ccc(OCC(O)CN2CCc3ccccc3C2)c(OC)c1 (stereo not given),.,/,30%,.,
CC(=O)C1=C(C)NC(SCC(=O)c2ccc(Cl)cc2Cl)=C(C#N)C1c1ccco1 (stereo not given),.,.,/,/,
Cc1cccc(N(CC(=O)Nc2cccnc2)S(C)(=O)=O)c1,.,/,/,/,
